High-throughput results (PubChem BioAssay)
Pf Dd2 growth – Plasmodium falciparum Dd2 growth inhibition | P. falciparum Dd2 growth, SYBR Green, 72 h | Potency, µM (highest dose often 28.9 µM), without a hit: at the highest dose activity, negative = inhibition, hits mostly inhibitors | 120,000 compounds, 4.3% hits; active means well fitted inhibition curve with a large enough effect;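 further: plate controls were DMSO vehicle for no effect and reference drug for full effect; nearly all actives have a fitted effect of over 65% in size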
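Infected erythrocytes (Dd2, 0.3% parasitemia, 2.5% hematocrit final) are added to compound in RPMI-1640/Albumax II medium, grown 72 h at 37C in low oxygen, then lysed with saponin/Triton-X containing SYBR Green and read by fluorescence.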
* hit, by the source's call; i = inactive; [ ] = dose if it differs, or a comment. Only a selection was taken, and hits are over-represented in it overall. Potency means the concentration at half of the fitted maximal effect.

SMILES | Pf Dd2 growth
Cc1cc(C(=O)N2C[C@@H](CN3CCOCC3)[C@@H](CO)C2)cs1 | 11%
COc1cccc(NC(=O)N2CCC[C@@H](O)[C@H](NC(=O)c3ccc(OCCN4CCCC4)cc3)C2)c1 | -16%
O=C(Nc1ccc2c(N3CCCC3)ncnc2c1)c1cccc(Br)c1 | 0.89µM*
CCc1nncn1C1CCN(S(=O)(=O)c2cc(Cl)ccc2OC)CC1 | i
CC1=NS(=O)(=O)N(Cc2ccccc2)C=C1C(=O)OCc1nc(Cc2ccc(C)cc2)no1 | -22%
COCCN(CC1CC1)C(=O)c1ccc2nc(-c3ccc(F)cc3)cn2c1 | -15%
COc1ccc(N(C)C(=O)c2c(C)oc3c2CN(Cc2ccc(F)cc2)CC3)cc1 | 13µM*
O=C(NCc1ccccc1)C1(CCO)CCN(c2ncccn2)C1 (stereo not given) | -1%
O=C(c1ccncc1)N1CCC(Oc2cccc(F)c2)C1 (stereo not given) | -21%
Cc1nn2c(c1-c1ccccc1Oc1ccccc1)N(C(=O)C1CCC1)CCC2 | -2%[44.1 µM]
Cc1ccc(O)c(NC(=O)COCc2cc(-c3ccco3)on2)c1 | 18%
CCC1c2nccn2CCCN1C(=O)COC (stereo not given) | 29%
CCNC(=O)N1CCCCCCNC(=O)[C@@H]2C[C@@H](c3nc(-c4cccnc4)no3)C[C@@H]21 | i
CC1(C)[C@H](Cc2cc(COc3ccccc3)on2)C[C@@H]1NC(=O)Nc1ccccc1 | 10µM*
O=C1CC(c2ccccc2)N(C(=O)CNC(=O)c2[nH]nc3c2COc2ccccc2-3)CCCCCN1 (stereo not given) | 2.5µM*
COC(=O)c1ccc2nc(C[C@@H]3C[C@@H](C(C)C)[C@H](CNC(=O)c4cnccn4)C=C3C)[nH]c2c1 | -5%
O=C(c1ccc2c(c1)N(Cc1ccc(F)cc1)C(=O)c1ccccc1S2(=O)=O)N1CCCC1 | -10%
CC(=O)N[C@@H]1CN(Cc2ccc(OC(C)C)cc2)C[C@H]1CO | 21%
CCOc1cccc2cc(-c3nnc(Nc4ccc(F)c(Cl)c4)s3)c(=O)oc12 | 21%
CN(C)c1nc2c(c(=O)[nH]1)CCN(Cc1cc(F)ccc1F)CC2 | 19%[5.79 µM]
Cc1cc(C)cc(C(=O)NC2CCN(c3cc(-c4ccccc4)[nH]n3)CC2)c1 | -9%
COCc1ccc(C(=O)N2CCn3nc(CCC(=O)NC4CC4)cc3C2)o1 | 10%
CC1=C[C@@H](CNC2CCOCC2)[C@H](C(C)C)C[C@H]1Cc1nc2ccccc2[nH]1 | -13%[44.1 µM]
CCOc1ccc(CCNC(=O)Cn2ccn3nc(-c4ccccc4)c(CO)c3c2=O)cc1OCC | -8%
CO[C@H]1C(=O)N(C2CCN(C(=O)Nc3ccccc3F)CC2)[C@H]1c1ccncc1 | -1%
SMILES | Pf Dd2 growth
Cc1cccc(NC(=O)c2ccc(Cn3nc(N4CCN(c5ccccc5)CC4)ccc3=O)o2)c1C | 11µM*
Cc1noc(-c2ccccc2Cl)c1C(=O)NCc1ccc(F)cc1F | 10%
CCc1noc(-c2cn(C3CCN(C(=O)c4ccc5c(c4)OCO5)C3)nn2)n1 (stereo not given) | i
CCCc1cc(C(=O)N2CC[C@H]3CNC[C@H]32)n(C)n1 | 20%
COCCNc1ncccc1-c1noc([C@@H]2CCCN2C2CCN(C(C)=O)CC2)n1 | i
CCCN1CCCC2(Cc3ccccc3CN(C(=O)C3CCN(C)CC3)C2)C1 (stereo not given) | -18%
Cc1nc(NCc2csc(-c3cnccn3)n2)cc(C2CC(O)C2)n1 (stereo not given) | -27%
O=C(NCCCN1CCN(c2ccccc2F)CC1)c1ccc2nc(CCc3ccccc3)oc2c1 | 11µM*
O=C(NCC1(N2CCOCC2)CCCC1)c1coc(COc2cccc(F)c2)n1 | i
COc1cccc(CN2C[C@@H](CO)[C@H](NC(=O)C3CCC3)C2)n1 | -23%
CN(c1ccccc1)c1cc(=O)c2ccnc(N3CCOCC3)c2o1 | -11%[44.1 µM]
O=c1ccc(-c2cc(-c3cccc(C(F)(F)F)c3)cn3cncc23)c[nH]1 | i
COc1ccc(C(=O)NCCn2ccn3nc(-c4ccc(F)cc4)cc3c2=O)cn1 | -3%
CC(C)(C)c1nc(C(=O)N2CCN(c3ncccn3)CC2)n2ccncc12 | 5µM*
Cc1ccccc1Nc1cc2c(nc1-c1ccccc1)nc(C(=O)NCCN(C)C)n2C | 7.9µM*
O=C1NCc2ccccc2CC12CCN(Cc1ccccn1)CC2 | 4%
Cc1cccc(CSc2nc3c([nH]c4ccccc43)c(=O)n2C)c1 | 27%
CC(C)c1noc(-c2cccn3c(CNC(=O)C4CC4)nnc23)n1 | 44%
COc1cccc(S(=O)(=O)N2C[C@@H](Oc3cccnc3)C[C@@H]2C(=O)N2CCOCC2)c1 | 8%
Cc1cc(C)n(CC(=O)N2CCC(c3nc(CCOCC4CCCC4)no3)C2)n1 (stereo not given) | 2%
O=C(N[C@@H]1CN(Cc2ccccc2)C[C@H]1CO)c1ccnnc1 | 9%
O=C(c1ccc(C(F)(F)F)cc1)N1CCC2(CC1)COc1ccccc1NC2=O | i
CC(C)n1c(C2CCN(C(=O)CCc3nc4ccccc4s3)CC2)nn(C)c1=O | -16%
CCNC(=O)CC1=C2CCCCC2N(C)C1=O (stereo not given) | -17%
Cc1csc(Nc2ccc3ncn(Cc4ccccn4)c(=O)c3n2)n1 | -21%[44.1 µM]
SMILES | Pf Dd2 growth
NC(=O)C1CCN([C@H]2[C@@H]3OC[C@@H](O3)[C@@H](NCc3ccc(OC(F)(F)F)cc3)[C@@H]2O)CC1 | -5%
CCCCN(C)S(=O)(=O)c1ccc(C(=O)Nc2sc3c(c2C(=O)OCC)CCN(C(C)C)C3)cc1 | 6.3µM*
CCNC(=O)NCC1c2cc(OC)c(OC)cc2CCN1C(=O)Nc1ccc(C)cc1 (stereo not given) | i
CCC(C)NC(=O)C1COC2(CCN(C(=O)c3cccc(C)c3)CC2)N1C(=O)c1ccc(OC)cc1 (stereo not given) | i
COc1ccc(/C=C/C(=O)Nc2cc(-c3nc4ccccc4o3)ccc2OC)cc1 | i
Cc1ccc(O)c(NC(=O)c2cc(-c3ccccc3O)no2)c1 | 2.2µM*
CCc1cc(C(=O)Nc2cnn(Cc3ccccc3C)c2)no1 | 0%
O=c1cc(-c2ccccc2)c2ccc3c(c2o1)CN(Cc1cccc(Cl)c1)CO3 | 0.63µM*
Cc1nn(CC(=O)N2CCN(c3ccccc3F)CC2)c(=O)c2nc(C(C)C)sc12 | -21%
CCCS(=O)(=O)N1CCC(CC(=O)NCc2ccccc2)C1 (stereo not given) | i
COc1nc2c(cc1CNC(=O)C1CCCO1)C(=O)N(CCc1ccccn1)C2 (stereo not given) | -19%
O=C(NCCCN1CCCCC1)c1ccc2c(c1)sc1nc(-c3ccc(F)cc3)cn12 | 2.8µM*
Cc1nn(C)c(C)c1S(=O)(=O)N1CCC2(CC1)CC(N(C)Cc1ccccc1)CCO2 (stereo not given) | i
Cc1ccc(N2C(=O)c3n[nH]c(C)c3C2c2ccccc2Cl)cc1 (stereo not given) | 6%
OCC1(CCCc2ccccc2)CCN(Cc2cccn2-c2nccs2)CC1 | 10µM*
COCCNC(=O)C1COC2(CCN(C(=O)c3ccccc3C)CC2)N1C(=O)c1cccc(OC)c1 (stereo not given) | 0%
CN1C(=O)C2(c3ccccc31)N(c1ccc(Br)cc1)C(=O)CS2(=O)=O (stereo not given) | -18%
COc1cccc(CC(=O)N2CCC3(CC2)CC(N(C2CC2)S(C)(=O)=O)CCO3)c1 (stereo not given) | i
